Reference: PubChem BioAssay
Values joined by “and” are separate entries in the source; they are usually repeats but may differ in a detail not shown here. Identical values can stand only once. Active and inactive are the calls of the source.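 The calls were made as follows, unless noted: active = inhibition at or above 50% relative to wild type and mutant plate controls; inactive = inhibition below 50%.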

Tests used:
[1] = inhibitors of TNFa-induced NFkB p65 translocation, primary screen, imaging, HUVEC, MLSMR starter and 10KST1 sets (AID 438;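 active = inhibition above 20% together with a positive visual image hit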;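 also: compound added about 3h40 before a 20 min TNFalpha stimulation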;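 as to inhibition: signal is the nuclear over cytoplasmic p65 intensity ratio per well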); conditions: HUVEC TNFa-induced p65 nuclear translocation; cell count: measured here: nuclei count (cytotoxicity indicator), at 2.08 µM; inhibition: at 2 µM, stronger effect = higher value, 0% TNFa-plus-vehicle, 100% no-TNFa wells
[2] = inhibitors of mutant huntingtin aggregation, primary screen, imaging, exon1htt(103Q)mCFP cells, high-content imaging (AID 483;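 active = visual image review flags a hit and inhibition of aggregation exceeds 20%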;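 also: compound exposure lasted 3 days before fixation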;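 as to nuclei count: percent of the per-plate median nuclei count of sample wells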); conditions: exon1htt(103Q)mCFP cell line, aggregate imaging, at 2 µM; inhibition of aggregation: stronger effect = higher value; nuclei count: measured here: cell count, toxicity
[3] = inhibitors of E-selectin induction by TNFa, primary screen, imaging, HUVEC, immunofluorescence, MLSMR starter and 10KST1 sets (AID 487;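 active = visually confirmed hit in the image check and inhibition above 20%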;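 as to inhibition: signal is fraction of cell area covered by stained E-selectin grains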;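 as to nuclei count: 100% = median nuclei count of all wells on the same plate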); conditions: HUVEC TNFalpha-induced E-selectin immunofluorescence imaging, at 2 µM; inhibition: stronger effect = higher value; nuclei count: measured here: cell number, toxicity
[4] = DUSP6 inhibitors restoring Erk phosphorylation by chemical complementation, primary imaging in DUSP6-transfected HeLa (AID 609;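 active = compounds giving at least 50% inhibition in the cell-based MKP-3 phosphatase rescue imaging test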;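 as to inhibition: phospho-Erk level distribution per well compared with pooled transfected vehicle control wells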); conditions: HeLa MKP-3 transfected, phospho-Erk imaging KS statistic, at 10 µM, cells stimulated with TPA for 15 min
[5] = target: Dual specificity protein phosphatase 6 (Homo sapiens) (UniProt Q16828); assay: as above; conditions: HeLa MKP-3 transfected, phospho-Erk imaging KS statistic; at 10 µM; stronger effect = higher value; cells stimulated with TPA for 15 min
[6] = target: Voltage-gated potassium channel subunit beta-2 (Rattus norvegicus) (UniProt P62483); assay: KvBeta enzyme negative modulators, primary screen, biochemical, NADPH fluorescence (AID 622;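 active = fluorescence slope higher than the sample average by over 3 SD, cut at about -0.22 in these data, passing the limit was not always enough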;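 also: slope of raw intensity against log time taken from 70 to 1610 s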); conditions: recombinant KvBeta, 4-cyanobenzaldehyde reduction, at 10 µM, stronger effect = higher value
[7] = target: Voltage-gated potassium channel subunit beta-2 (Rattus norvegicus) (UniProt P62483); assay: KvBeta positive modulators, primary screen, biochemical, NADPH fluorescence (AID 623;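 active = NADPH fluorescence slope more negative than the mean of all samples by about 3 SD, 99.7% confidence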;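 also: fluorescence intensity change per second fitted from 20 to 320 s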); conditions: Recombinant KvBeta, NADPH fluorescence decrease slope, 10 min; at 10 µM; stronger effect = lower value
[8] = target: Muscarinic acetylcholine receptor M4 (Homo sapiens) (UniProt P08173); assay: compounds altering M4/GIRK thallium flux, either direction, primary screen, M4 allosteric agonist project, cell-based, HEK293 M4/GIRK, BTC-AM (AID 625;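 active = fluorescence slope after compound addition differing from the mean of all tested samples at 99.7% confidence, mostly higher but some lower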;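 also: thallium influx through GIRK channels coupled to M4 in HEK293 cells with BTC-AM dye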); conditions: at 10 µM, actives lie on both sides
[9] = inhibitors of larval lipid processing in zebrafish, primary screen, whole organism, PED6 fluorescence, gall bladder and intestine (AID 686;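 active = a full or partial loss of lipid-probe fluorescence in the fish gall bladder, intestine or both, judged by eye; inactive = no fluorescence loss, or compound toxic to the fish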;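 also: larvae 5 to 7 days old with five fish per well; signal comes from phospholipase A2 cleavage of quenched PED6 carried via bile; overnight exposure to compound and PED6 before scoring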); conditions: Zebrafish larvae PED6 lipid processing, fluorescence scoring; screened at 20 µM (by protocol)
[10] = inhibitors of Chlamydomonas gravitaxis, primary screen, whole organism, Chlamydomonas reinhardtii, WT vs cilia-less mutant, absorbance, 96-well (AID 463189); conditions: OD600 absorbance, 2 days, at 10 µM, stronger effect = higher value;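 also: 0% = wild type cc124 cells in DMSO and 100% = ciliumless bld1 mutant cells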
[11] = inhibitors of Sendai virus-induced IRF3 signaling, primary screen, TLR/RLR signaling modifier project, cell-based, Sendai virus stimulus, luciferase, 10K MLSCN set (AID 602276;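 active = inhibition at or above 50% at 10 µM; inactive = inhibition below 50%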;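 also: firefly luciferase from ISG56 promoter only with Renilla not read in this screen; 0% = Sendai virus plus DMSO and 100% = medium plus DMSO without virus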); conditions: HEK293 RL24 IRF3 luciferase reporter, at 10 µM, stronger effect = higher value
[12] = inhibitors of poly I:C-induced TLR3 signaling, primary screen, cell-based, poly I:C stimulus, luciferase, 10K MLSCN set (AID 602277;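 active = inhibition of the reporter signal at or above 50%; inactive = inhibition below 50%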); conditions: HEK293-TLR3 RL24 IRF3 luciferase reporter, at 10 µM, stronger effect = higher value
[13] = target: Alpha-2C adrenergic receptor (Homo sapiens) (UniProt P18825); assay: modulators of alpha2C/GIRK thallium flux, primary screen, cell-based, HEK293 alpha2C/GIRK1/2 (AID 624;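 active = fluorescence slope after compound addition differing from the mean of all screened samples at 99.7% confidence, in either direction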;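 also: slope of fluorescence ratio to pre-addition baseline per second over 15 to 24 s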); conditions: thallium flux BTC fluorescence, at 10 µM, actives lie on both sides
[14] = measured here: cell density z-score
[15] = measured here: nuclear c-Myc green intensity z-score
[16] = measured here: nuclear pErk red intensity z-score, stronger effect = higher value

Chain of Dual specificity protein phosphatase 6 (Homo sapiens) (Q16828 whole entry, looked up): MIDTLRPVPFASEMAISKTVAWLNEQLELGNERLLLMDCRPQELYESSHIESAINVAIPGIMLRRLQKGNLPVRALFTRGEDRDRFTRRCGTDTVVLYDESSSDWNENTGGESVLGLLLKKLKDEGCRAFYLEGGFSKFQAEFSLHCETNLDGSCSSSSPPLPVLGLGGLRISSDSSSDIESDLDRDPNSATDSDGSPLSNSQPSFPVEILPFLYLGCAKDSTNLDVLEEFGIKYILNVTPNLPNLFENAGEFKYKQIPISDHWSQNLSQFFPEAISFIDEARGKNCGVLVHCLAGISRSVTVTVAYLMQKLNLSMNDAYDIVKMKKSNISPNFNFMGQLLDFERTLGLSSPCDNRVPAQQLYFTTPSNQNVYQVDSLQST
Chain of Voltage-gated potassium channel subunit beta-2 (Rattus norvegicus) (P62483 whole entry, looked up): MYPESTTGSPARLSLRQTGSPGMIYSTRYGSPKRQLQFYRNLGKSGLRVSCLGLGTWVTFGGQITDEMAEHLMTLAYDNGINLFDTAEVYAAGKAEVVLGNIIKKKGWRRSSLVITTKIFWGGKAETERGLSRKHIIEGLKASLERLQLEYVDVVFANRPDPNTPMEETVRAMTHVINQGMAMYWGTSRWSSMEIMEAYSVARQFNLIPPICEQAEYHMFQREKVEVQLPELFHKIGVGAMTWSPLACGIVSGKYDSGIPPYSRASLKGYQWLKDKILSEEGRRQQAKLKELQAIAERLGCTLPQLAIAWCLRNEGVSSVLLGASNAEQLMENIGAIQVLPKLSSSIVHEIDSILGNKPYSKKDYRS
Chain of Alpha-2C adrenergic receptor (Homo sapiens) (P18825 whole entry, looked up): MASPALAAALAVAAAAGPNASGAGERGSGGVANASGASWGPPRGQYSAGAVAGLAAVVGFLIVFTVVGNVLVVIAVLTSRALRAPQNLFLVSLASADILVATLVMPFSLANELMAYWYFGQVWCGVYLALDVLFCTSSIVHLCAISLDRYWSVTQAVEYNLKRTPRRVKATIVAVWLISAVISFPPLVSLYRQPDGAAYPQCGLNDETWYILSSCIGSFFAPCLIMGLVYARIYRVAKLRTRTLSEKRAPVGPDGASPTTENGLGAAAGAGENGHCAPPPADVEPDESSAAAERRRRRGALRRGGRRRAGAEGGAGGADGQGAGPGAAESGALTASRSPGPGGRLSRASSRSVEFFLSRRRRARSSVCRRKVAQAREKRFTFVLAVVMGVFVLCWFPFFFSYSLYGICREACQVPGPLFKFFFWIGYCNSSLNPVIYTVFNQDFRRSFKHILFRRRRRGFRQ
Chain of Muscarinic acetylcholine receptor M4 (Homo sapiens) (P08173 whole entry, looked up): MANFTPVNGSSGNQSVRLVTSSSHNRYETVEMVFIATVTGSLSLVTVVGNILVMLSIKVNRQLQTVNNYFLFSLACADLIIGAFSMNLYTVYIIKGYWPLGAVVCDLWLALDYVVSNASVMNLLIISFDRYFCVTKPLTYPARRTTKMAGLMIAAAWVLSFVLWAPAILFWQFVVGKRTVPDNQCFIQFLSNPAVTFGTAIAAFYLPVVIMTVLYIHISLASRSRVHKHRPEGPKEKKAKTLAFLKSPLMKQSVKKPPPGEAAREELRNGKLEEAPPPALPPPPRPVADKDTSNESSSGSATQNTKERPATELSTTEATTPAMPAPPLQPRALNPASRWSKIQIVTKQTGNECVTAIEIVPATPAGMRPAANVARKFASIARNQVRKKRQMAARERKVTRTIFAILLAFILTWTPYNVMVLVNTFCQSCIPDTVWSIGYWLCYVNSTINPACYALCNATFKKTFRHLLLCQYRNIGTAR

Compound | cell count [1] | inhibition [1] | inhibition of aggregation [2] | nuclei count [2] [%] | inhibition [3] | nuclei count [3] [%] | z-score [4, 14] | z-score [4, 15] | z-score [4, 16] | inhibition [5] | fluorescence slope [6] | NADPH fluorescence slope [7] | fluorescence slope [8] | outcome [9] | inhibition [10] | inhibition [11] | inhibition [12] | slope [13]
Nc1nc(NC(=O)c2cccs2)nn1-c1ccccc1 | 647 | -6.2% (inactive) | 2.6% (inactive) | 104 | 28.5% (inactive) | 140 | -2.6 | 0.834 | 1.83 | 14.4% (inactive) | -0.486 (inactive) | -6.6e-05 (inactive) | 0.00702 (inactive) | inactive | -2.85% (inactive) | -31.7% (inactive) | -72.3% (inactive) | –
Cc1nc2c(o1)CCc1ccccc1C2O (stereo not drawn) | 606 | 3.6% (inactive) | -5% (inactive) | 106 | -16.2% (inactive) | 99.8 | 3.05 | -1.58 | -1.98 | 15.5% (inactive) | -0.523 (inactive) | -4e-05 (inactive) | 0.00553 (inactive) | inactive | 19.1% (inactive) | 2.65% (inactive) | 14.8% (inactive) | –
Cc1cc2c(c(=O)o1)C(Cc1ccccc1)C(C#N)=C(N)O2 (stereo not drawn) | 706 | -3.3% (inactive) | -2.1% (inactive) | 80.9 | -45.5% (inactive) | 126 | -1.29 | 0.225 | 1.32 | 9.61% (inactive) | -0.44 (inactive) | -4.7e-05 (inactive) | 0.00523 (inactive) | inactive | 9.12% (inactive) | 13.9% (inactive) | 19% (inactive) | –
Fc1cc(F)c(F)c(SCCc2ccncc2)c1F | 541 | -0.9% (inactive) | -11.2% (inactive) | 104 | – | – | 0.361 | 0.923 | 0.0696 | -7.28% (inactive) | -0.422 (inactive) | -1.5e-05 (inactive) | – | inactive | 97.5% (active) | 7% (inactive) | -1.64% (inactive) | 0.0056 (inactive)
COc1cc2nc(N3CCN(C(=O)c4ccco4)CC3)nc(N)c2cc1OC | 679 | 3% (inactive) | – | – | -130% (inactive) | 128 | 1.25 | -0.94 | -1.9 | 9.37% (inactive) | -0.4 (inactive) | -1.8e-05 (inactive) | – | inactive | -2.52% (inactive) | -4.12% (inactive) | 19.3% (inactive) | 0.00375 (inactive)
COc1ccccc1OCC(O)COC(N)=O (stereo not drawn) | 634 | 2.6% (inactive) | -4.9% (inactive) | 109 | – | – | -1.14 | 0.796 | 1.17 | 19% (inactive) | -0.507 (inactive) | -3.9e-05 (inactive) | – | inactive | -8.84% (inactive) | 9.33% (inactive) | 35.1% (inactive) | 0.00504 (inactive)
CC[C@H]1OC(=O)C[C@@H](O)[C@H](C)[C@@H](O[C@@H]2O[C@H](C)C[C@H](N(C)C)[C@H]2O)[C@@H](CC=O)C[C@@H](C)C(=O)C=C[C@]2(C)O[C@H]2[C@@H]1C | 610 | -3.7% (inactive) | – | – | -120% (inactive) | 116 | 0.794 | -0.225 | -0.416 | 7.39% (inactive) | -0.498 (inactive) | -2.6e-05 (inactive) | – | inactive | 59.9% (active) | 6.6% (inactive) | 61.9% (active) | 0.00472 (inactive)
CC1(C)SC2[C@H](NC(=O)C(NC(=O)N3CCNC3=O)c3ccccc3)C(=O)N2C1C(=O)O (stereo partly drawn) | 705 | -9.5% (inactive) | – | – | -58.5% (inactive) | 117 | 0.0464 | -0.196 | -0.885 | 15.3% (inactive) | -0.461 (inactive) | -5.2e-05 (inactive) | – | inactive | 6.16% (inactive) | 3.1% (inactive) | 37.2% (inactive) | 0.00535 (inactive)
CN/C(=C/[N+](=O)[O-])NCCSCc1ccc(CN(C)C)o1 | 593 | -4.1% (inactive) | – | – | -23.6% (inactive) | 105 | 1.15 | -0.304 | -1.85 | 16.8% (inactive) | -0.46 (inactive) | 1.7e-05 (inactive) | – | inactive | -22.8% (inactive) | 13.1% (inactive) | 30.9% (inactive) | 0.00584 (inactive)
Fc1ccc(-c2cnc[nH]2)cc1 | 501 | 0.1% (inactive) | -41% (inactive) | 64.4 | -88.1% (inactive) | 109 | -1.11 | 0.681 | -1.47 | 3.42% (inactive) | -0.513 (inactive) | -9.6e-05 (inactive) | 0.00534 (inactive) | inactive | -0.515% (inactive) | -22.9% (inactive) | -37.6% (inactive) | –
CC(C)Cc1ccc(C(C)C(=O)O)cc1 (stereo not drawn) | 604 | -0.8% (inactive) | – | – | -67.2% (inactive) | 132 | -0.577 | -0.145 | 0.0811 | -0.828% (inactive) | -0.469 (inactive) | -4.6e-05 (inactive) | – | inactive | 1.82% (inactive) and -1.73% (inactive) | -8.48% (inactive) | -4.09% (inactive) | 0.00562 (inactive)
